This passage reports growth results from PubChem BioAssay (NCI).

Some test systems named below: T-47D breast; BT-549 breast; MDA-MB-435 melanoma; SW-620 colon; MCF7 breast; HCT-116 colon; HCC-2998 colon; KM12 colon.
Common to all, as to test: NCI-60 one-dose screen, 48 h (100 = growth as untreated, 0 = no growth, -100 = all killed)
Common to all, as to settings: 10 µM unless noted

Structures are written as SMILES. About 83,000 compounds went through this panel and 20% of them were active in at least one assay; those are over-represented in the sample as a whole.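 Growth was measured after 48 h exposure to one concentration of compound in 96-well plates. Values under 10 count as active.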 Values without a mark were called inactive. The source made the active and inactive calls.

As for `O=S(=O)(O)c1ccc(O)c(C2CCCCC2)c1`, the growth was 89.1% with T-47D breast; 98.2% with BT-549 breast; 102% with MDA-MB-435 melanoma; 108% in the experiment with SW-620 colon; 91.8% in the experiment on MCF7 breast; 92.7% in the experiment on HCT-116 colon. In addition, the growth was 113% in the experiment with HCC-2998 colon and 105% with KM12 colon.
As for `Cc1ccc(/C=N/NC(N)=S)s1`, the growth in the experiment with T-47D breast was 100%; in the experiment on BT-549 breast it was 113%; in the experiment on MDA-MB-435 melanoma, 106%; in the experiment on SW-620 colon, 107%; with MCF7 breast it was 100%; with HCT-116 colon, 99.5%. Also, the values for the growth with HCC-2998 colon and in the experiment with KM12 colon were 113% and 107%, respectively.
Regarding `O=C(c1cccc(C(=O)c2ccc3c4c(cccc24)C(=O)N(c2ccccc2)C3=O)c1)c1ccc2c3c(cccc13)C(=O)N(c1ccccc1)C2=O`, the growth in the experiment with T-47D breast is 76.3%; in the experiment with BT-549 breast it was 104%; in the experiment with MDA-MB-435 melanoma, 107%; in the experiment with SW-620 colon it was 104%; with MCF7 breast, 86.8%; in the experiment on HCT-116 colon, 93.9%. For the same compound, the growth in the experiment with HCC-2998 colon was 114%; in the experiment on KM12 colon, 98.2%.
Consider `O=C(c1ccccc1O)N1CCCC1`, for which the growth with T-47D breast is 95.6%; with BT-549 breast, 88.9%; in the experiment on MDA-MB-435 melanoma, 103%; in the experiment on SW-620 colon, 100%; in the experiment with MCF7 breast, 90.6%; in the experiment with HCT-116 colon, 88.5%. Also, the growth in the experiment on HCC-2998 colon was 101%; in the experiment with KM12 colon, 107%.
With `O=C(OCc1ccccc1)n1nnc2ccccc21`, the growth was 106% in the experiment with T-47D breast; 100% with BT-549 breast; 101% in the experiment with MDA-MB-435 melanoma; 107% in the experiment with SW-620 colon; 97.3% in the experiment with MCF7 breast; 98.1% in the experiment with HCT-116 colon. Also, in the experiment with KM12 colon, the growth was 107%.
Turning to `Nc1ccc2ccccc2c1-c1c(N)ccc2ccccc12`, the growth in the experiment on T-47D breast was 32.2%; with BT-549 breast it was 61.5%; in the experiment on MDA-MB-435 melanoma, -4.5% (active); in the experiment with SW-620 colon it was 24.3%; with MCF7 breast it was 19.6%; in the experiment with HCT-116 colon, 24.9%. In addition, the growth in the experiment with HCC-2998 colon is 66.3%; in the experiment with KM12 colon, 25.7%.
Turning to `COc1nc2ccccc2s1`, the growth in the experiment on T-47D breast is 99.2%; in the experiment on BT-549 breast, 90.6%; in the experiment with MDA-MB-435 melanoma it was 105%; in the experiment with SW-620 colon, 93%; in the experiment on MCF7 breast, 87.8%; in the experiment on HCT-116 colon, 103%. The growth in the experiment with KM12 colon is 102%.
As for `CCOP(=O)(NC(c1ccccc1)c1ccccc1)OCC`, the growth with T-47D breast was 90.4%; in the experiment on BT-549 breast it was 105%; in the experiment with MDA-MB-435 melanoma, 110%; in the experiment on SW-620 colon it was 103%; with MCF7 breast it was 92.7%; in the experiment with HCT-116 colon it was 93.8%. The growth was 110% in the experiment with HCC-2998 colon and 114% in the experiment on KM12 colon.
`CSc1nsc(N)n1`: the growth is 98.8% in the experiment with T-47D breast; 100% in the experiment on BT-549 breast; 102% in the experiment with MDA-MB-435 melanoma; 92.9% with SW-620 colon; 95.8% with MCF7 breast; 104% in the experiment with HCT-116 colon. Further, the growth was 106% with HCC-2998 colon and 101% in the experiment with KM12 colon.
For `CC(C)(C)NCCC(O)c1cc(C(F)(F)F)nc2c(C(F)(F)F)cccc12` (centres undefined), the growth was 86.8% in the experiment with T-47D breast; 86.5% in the experiment on BT-549 breast; 82.3% in the experiment with MDA-MB-435 melanoma; 89.6% in the experiment on SW-620 colon; 92.6% in the experiment with MCF7 breast; 56.8% in the experiment on HCT-116 colon. The growth in the experiment with KM12 colon was 58.7%.
For `Cc1[nH]c(=S)[nH]c(=O)c1C`, the growth with T-47D breast was 115%; in the experiment on BT-549 breast it was 99.7%; in the experiment on MDA-MB-435 melanoma it was 105%; with SW-620 colon, 109%; in the experiment with MCF7 breast it was 101%; with HCT-116 colon, 110%. In addition, the growth in the experiment with HCC-2998 colon is 103%; in the experiment on KM12 colon it was 108%.
With `Nc1ccn(C2OC(CO)C(O)C2F)c(=O)n1` (centres undefined), the growth is 94.1% in the experiment with T-47D breast; 93.9% in the experiment on BT-549 breast; 78.4% with MDA-MB-435 melanoma; 67.7% in the experiment on SW-620 colon; 46.7% with MCF7 breast; 49.2% in the experiment with HCT-116 colon. Besides, the growth with HCC-2998 colon is 49.7%; in the experiment on KM12 colon, 89.6%.
In the case of `CCNc1ccc2ccccc2c1N=Nc1ccc(N=Nc2ccccc2)cc1`, the growth is 84.7% with T-47D breast; 120% in the experiment with BT-549 breast; 110% with MDA-MB-435 melanoma; 99.8% in the experiment on SW-620 colon; 85.2% in the experiment with MCF7 breast; 72% in the experiment on HCT-116 colon. Moreover, the growth was 110% with HCC-2998 colon and 105% with KM12 colon.
As for `CCCCCCCCCCCCCC/C=C\C(CC(=O)O)C(=O)O` (centres undefined), the growth with T-47D breast was 115%; with BT-549 breast, 116%; with MDA-MB-435 melanoma, 126%; in the experiment with SW-620 colon it was 103%; in the experiment on MCF7 breast, 105%; with HCT-116 colon, 103%. For the same compound, the growth in the experiment on HCC-2998 colon is 102%; in the experiment with KM12 colon, 103%.
Take `Cc1c(Cl)cccc1NC(=S)NC(=O)c1ccccc1`: the growth with T-47D breast is 64.8%; with BT-549 breast it was 115%; with MDA-MB-435 melanoma, 101%; in the experiment with SW-620 colon, 106%; in the experiment with MCF7 breast, 53.3%; in the experiment on HCT-116 colon, 106%. Besides, the growth with KM12 colon is 89.6%.
With `CC(=O)OCC1OC(n2cnc3c(=S)nc(N)[nH]c32)C(OC(C)=O)C1OC(C)=O` (centres undefined), the growth with T-47D breast is 54.4%; with BT-549 breast it was 79.4%; in the experiment with MDA-MB-435 melanoma, 99.3%; in the experiment on SW-620 colon, 82.9%; in the experiment on MCF7 breast, 60.7%; in the experiment with HCT-116 colon, 43.3%. For the same compound, the growth in the experiment with KM12 colon was 86.3%.
Regarding `O=C(O)CSCC(=O)Nc1cc(C(F)(F)F)ccc1Cl`, the growth in the experiment on T-47D breast is 102%; in the experiment on BT-549 breast, 114%; in the experiment with MDA-MB-435 melanoma, 111%; in the experiment on SW-620 colon, 125%; in the experiment with MCF7 breast, 102%; in the experiment on HCT-116 colon it was 107%. In addition, the growth in the experiment on HCC-2998 colon was 118%; with KM12 colon, 105%.
In the case of `NNc1ncnc2nc[nH]c12`, the growth is 62.2% in the experiment with T-47D breast; 85% in the experiment on BT-549 breast; 51.3% with MDA-MB-435 melanoma; 41.6% in the experiment with SW-620 colon; 33% in the experiment with MCF7 breast; 24% in the experiment on HCT-116 colon. For the same compound, the growth in the experiment with HCC-2998 colon is 78%; with KM12 colon, 46%.
